Measurements taken from PubChem BioAssay (NCATS).
Results filed as inconclusive are left out. Unmarked numbers belong to inactive results. Calls of active or inactive are those of the source. The call rests on the fitted dose curve; in most records, active means well fitted inhibition curve with a large enough effect; inconclusive means small, poorly fitted or top-dose-only effect; inactive means no such curve, though single readings can be large or run the other way.

Molecular target: Cytochrome P450 3A4 (Homo sapiens) (UniProt P08684)
Assay: qHTS Assay for Inhibitors and Substrates of Cytochrome P450 3A4 (AID 884); further: nearly all actives have a fitted effect of over 50% in size
Conditions: recombinant CYP3A4, Luciferin-PPXE luminescence; series mostly up to 57.1 µM; activity change, negative = inhibition: at the top concentration
Method in brief: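 Luminescent readout of luciferin produced by CYP3A4 (20 nM) dealkylation of Luciferin-PPXE, 25 uM (its KM). NADPH-driven reaction ran 60 min at RT after 10 min compound preincubation; data scaled to 57 uM ketoconazole as 100% inhibition.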
On the % scale 0 is the no-effect control and ±100 the full control effect; potency means the concentration at half of the fitted maximal effect.

Cytochrome P450 3A4 (Homo sapiens), sequence (P08684 whole entry, looked up): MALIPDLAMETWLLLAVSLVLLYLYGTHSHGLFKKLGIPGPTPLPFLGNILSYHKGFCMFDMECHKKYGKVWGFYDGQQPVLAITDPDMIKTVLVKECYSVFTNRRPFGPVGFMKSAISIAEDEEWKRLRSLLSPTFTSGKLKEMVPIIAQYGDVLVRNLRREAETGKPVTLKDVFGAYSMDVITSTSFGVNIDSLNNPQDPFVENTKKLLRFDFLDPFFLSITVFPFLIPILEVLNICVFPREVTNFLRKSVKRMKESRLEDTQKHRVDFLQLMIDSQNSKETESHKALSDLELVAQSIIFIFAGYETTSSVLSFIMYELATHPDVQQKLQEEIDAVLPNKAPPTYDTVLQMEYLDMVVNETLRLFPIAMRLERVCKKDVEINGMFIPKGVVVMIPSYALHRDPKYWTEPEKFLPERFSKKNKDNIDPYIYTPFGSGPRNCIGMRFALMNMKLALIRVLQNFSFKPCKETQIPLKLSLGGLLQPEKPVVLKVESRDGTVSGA

SMILES	activity change, negative = inhibition	Potency
Cn1c(N)cc(=O)n(Cc2ccccc2)c1=O	-42.5%	–
CCC1=C2CC[C@H]3C(=O)N(CC)C(=O)[C@H]3[C@H]2[C@@]2(Cc3ccccc3)C(=O)N(CC3CC3)C(=O)N2C1=O	–	2.51 µM (active)
CN1CCN(C(=O)c2nc3ccc(Cl)cc3[nH]2)CC1	-19%	–
O=C(Nc1cc(NC(=O)c2ccccc2)c(C(=O)O)cc1C(=O)O)c1ccccc1	-14%	–
C[C@@]1(O)C(O)[C@@H](CO)O[C@H]1n1cnc2c(NC3CCCC3)nc(Cl)nc21 (stereo not given in full)	-29.2%	–
CN(C)/C=N/c1cc(=O)[nH]c(=O)n1C	7.82%	–
O=Cc1ccc(B(O)O)cc1	-5.49%	–
CN(C)/C=N/c1cc(=O)n(C)c(=O)n1Cc1ccccc1	-26.8%	–
COC(=O)[C@@H]1C[C@@]2(O)[C@@H](O)[C@@H](O)[C@@H](O)C[C@H]2N1Cc1ccc(C)s1	-12.2%	–
COC(=O)c1ccc(CN2[C@H](C(=O)OC)C[C@@]3(O)[C@@H](O)[C@@H](O)[C@@H](O)C[C@@H]23)cc1	-18.1%	–
COC(=O)c1ccc(C23CC4(C2)[C@H](CN(Cc2ccc(C(F)(F)F)cc2)[C@@H]4c2ccccc2)C3c2ccc(C(F)(F)F)cc2)cc1 (stereo not given in full)	-25%	–
Cc1cc(N)c2cc(OCCOc3ccc4nc(C)cc(N)c4c3)ccc2n1	-0.402% [at 11.4 µM]	–
COC(=O)c1ccc(C23CC4(C2)[C@H](CN(Cc2ccc(-c5ccccc5)cc2)[C@@H]4c2ccccc2)C3c2ccccc2)cc1 (stereo not given in full)	-26.6%	–
Cc1ccc(B(O)O)cc1	-24.1%	–
COC(=O)[C@@H]1C[C@@]2(O)[C@H](O)[C@H](O)[C@H](O)C[C@H]2N1Cc1ccc(C(C)(C)C)cc1	-27.1%	–
